Molecules are shown by their SMILES. Compounds without any hit were thinned out: in the full panel of roughly 79,000, 15% have a hit. Values without a mark were called inactive. Active and inactive are the calls of the source. No stated cut-off is given here; in the data, active means growth inhibition above about 70%; inactive means the rest.

Results on eleven compounds are retold here after PubChem BioAssay (NCI).

Test [1] can be described thus: NCI Yeast Anticancer Drug Screen. Data for the rad50 strain (AID 155).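 Further: 0% = growth of vehicle-only cultures of the same strain.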 To be noted: S. cerevisiae rad50 strain growth inhibition, stronger effect = higher value. In outline:
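Readout: growth inhibition relative to vehicle-treated cultures. Compound exposure was carried out in a genetically defined yeast strain deficient in DNA damage repair.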

Test [2] in a line: NCI Yeast Anticancer Drug Screen. Data for the sgs1 mgt1 strain (AID 161).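 Further: 0% = growth of cultures given vehicle only.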 The settings on record: S. cerevisiae sgs1 mgt1 strain, stronger effect = higher value. In a few lines: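 Inhibition of yeast growth, normalised to vehicle-treated controls, is reported for a strain bearing genetic alterations in DNA damage repair.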
A short description of test [3]: NCI Yeast Anticancer Drug Screen. Data for the cln2 rad14 strain (AID 165).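 Further: 0% = growth equal to vehicle treated cultures.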 The settings on record: S. cerevisiae cln2 rad14 strain, stronger effect = higher value. In a few lines: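 Compounds are applied to the cln2 rad14 yeast strain, and growth is then compared with that of vehicle-treated cultures to give inhibition.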
Test [4] in a line: NCI Yeast Anticancer Drug Screen. Data for the bub3 strain (AID 167). The settings on record: S. cerevisiae bub3 mutant strain, stronger effect = higher value. In a few lines:
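Readout: yeast growth inhibition, expressed relative to vehicle-only wells. The test organism is a mutant strain from a panel with lesions in DNA repair or checkpoint genes.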

Test [5] is described as follows: NCI Yeast Anticancer Drug Screen. Data for the mlh1 rad18 strain (AID 175). To be noted: S. cerevisiae mlh1 rad18 strain growth inhibition, stronger effect = higher value. In a few lines:
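Read-out is yeast growth inhibition, calculated against vehicle-only controls. The compound was applied to a strain engineered with DNA damage repair alterations.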

Test [6] can be described thus: NCI Yeast Anticancer Drug Screen. Data for the mec2-1 strain (AID 157). To be noted: S. cerevisiae mec2-1 strain, stronger effect = higher value. In outline:
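Strain: mec2-1 (DNA repair/cell cycle alteration). Compound exposure, then growth measured; inhibition expressed relative to vehicle.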

Setting [7] is: at 5.0 µM (retest, dose inferred, filed as 0.5).
Setting [8] is: at 50.0 µM (retest, dose inferred, filed as 5.0).

With `CCc1cc2c(cc1O)C(C)(C)CCC2(C)C`, the growth inhibition is -1% in test [1] (setting [7]); 7% in test [1] (setting [8]); 98% (active) in test [1] (at 50.0 µM); -3% in test [2] (setting [7]); 7% in test [2] (setting [8]); 52.5% in test [2] (at 50.0 µM). Besides, the growth inhibition in test [3] (setting [7]) is 5%; in test [3] (setting [8]), 10%; in test [3] (at 50.0 µM), 98% (active); in test [4] (setting [7]) it was 3%; in test [4] (setting [8]) it was 18%; in test [4] (at 50.0 µM) it was 43%. Further, the growth inhibition in test [5] (setting [7]) is 0%; in test [5] (setting [8]), 4%; in test [5] (at 50.0 µM), 98% (active).

For `N=C(N)SCc1ccccc1`, the growth inhibition was -2.55% [middle of 5 runs] in test [1] (at 50.0 µM), -2.2% [middle of 5 runs] in test [6] (at 50.0 µM), 7.55% [middle of 5 runs] in test [2] (at 50.0 µM) and -5.6% [middle of 5 runs] in test [4] (at 50.0 µM).

Turning to `Nc1ncc(CCCCc2ccc(NC(=O)Nc3ccc(S(=O)(=O)F)cc3)cc2)c(N)n1`, the growth inhibition in test [1] (setting [7]) is -1%; in test [1] (setting [8]), 60%; in test [1] (at 50.0 µM), 98.5% (active); in test [6] (setting [7]), -15%; in test [6] (setting [8]), 60%; in test [6] (at 50.0 µM), 99.5% (active). In addition, the growth inhibition is -8% in test [3] (setting [7]); 57% in test [3] (setting [8]); 92.8% (active) in test [3] (at 50.0 µM); -4% in test [4] (setting [7]); 48% in test [4] (setting [8]); 98.8% (active) in test [4] (at 50.0 µM). Besides, the growth inhibition was 4% in test [5] (setting [7]), 84% (active) in test [5] (setting [8]) and 99.2% (active) in test [5] (at 50.0 µM).

On to `C/C(=N\O)C(CN(C)C)C(c1ccccc1)c1c(O)c2ccccc2oc1=O` (stereo not drawn), for which the growth inhibition in test [6] (setting [7]) was 12%; in test [6] (setting [8]) it was 12%; in test [6] (at 50.0 µM) it was 63.4%; in test [2] (setting [7]), 15%; in test [2] (setting [8]) it was 15%; in test [2] (at 50.0 µM) it was 82.2% (active). The growth inhibition is 4% in test [3] (setting [7]); 4% in test [3] (setting [8]); 75.8% (active) in test [3] (at 50.0 µM); 12% in test [4] (setting [7]); 12% in test [4] (setting [8]); 74.7% (active) in test [4] (at 50.0 µM). Moreover, the growth inhibition is 14% in test [5] (setting [7]), 14% in test [5] (setting [8]) and 75.2% (active) in test [5] (at 50.0 µM).

Take `COC1OC(COC(C)=O)C(OC(C)=O)C(OC(C)=O)[C]1(OC(C)=O)[Hg][O]C(C)=O` (stereo not drawn): the growth inhibition in test [6] (setting [7]) is 100% (active); in test [6] (setting [8]) it was 100% (active); in test [6] (at 50.0 µM) it was 98.5% (active); in test [2] (setting [7]), 99% (active); in test [2] (setting [8]) it was 99% (active); in test [2] (at 50.0 µM) it was 99.7% (active). In addition, the growth inhibition in test [3] (setting [7]) is 99% (active); in test [3] (setting [8]), 98% (active); in test [3] (at 50.0 µM), 99.4% (active); in test [4] (setting [7]), 99% (active); in test [4] (setting [8]) it was 99% (active); in test [4] (at 50.0 µM), 97.8% (active). The results for the growth inhibition in test [5] (setting [7]), in test [5] (setting [8]) and in test [5] (at 50.0 µM) were 99% (active), 99% (active) and 99.7% (active), respectively.

`NC(c1ccccc1)C(O)c1ccccc1` (stereo not drawn): the growth inhibition in test [1] (at 50.0 µM) is 2.1% [middle of 4 runs]; in test [6] (at 50.0 µM) it was 3.2% [middle of 4 runs]; in test [2] (at 50.0 µM), 10.7% [middle of 4 runs]; in test [5] (at 50.0 µM), -10.7% [middle of 4 runs].

Turning to `CCCCN(CC)CC(C(C)=O)c1c(O)c2ccccc2oc1=O` (stereo not drawn), the growth inhibition is 4% in test [6] (setting [7]); 28% in test [6] (setting [8]); 48.2% in test [6] (at 50.0 µM); 0% in test [2] (setting [7]); 65% in test [2] (setting [8]); 60.5% in test [2] (at 50.0 µM). For the same compound, the growth inhibition in test [3] (setting [7]) was 15%; in test [3] (setting [8]), 59%; in test [3] (at 50.0 µM), 45.2%; in test [4] (setting [7]), 21%; in test [4] (setting [8]), 73% (active); in test [4] (at 50.0 µM), 59%. For the same compound, the growth inhibition in test [5] (setting [7]) was -13%; in test [5] (setting [8]), 34%; in test [5] (at 50.0 µM) it was 42.9%.

Take `C=CCN(CC=C)CC(C(C)=O)C(c1ccccc1)c1c(O)c2ccccc2oc1=O` (stereo not drawn): the growth inhibition is 32% in test [1] (setting [7]); 32% in test [1] (setting [8]); 85.3% (active) in test [1] (at 50.0 µM); 28% in test [6] (setting [7]); 28% in test [6] (setting [8]); 74.2% (active) in test [6] (at 50.0 µM). Moreover, the growth inhibition in test [3] (setting [7]) is 13%; in test [3] (setting [8]), 13%; in test [3] (at 50.0 µM), 81.2% (active); in test [4] (setting [7]), 27%; in test [4] (setting [8]) it was 27%; in test [4] (at 50.0 µM), 78.8% (active). In addition, the figures for the growth inhibition in test [5] (setting [7]), in test [5] (setting [8]) and in test [5] (at 50.0 µM) were 32%, 32% and 80.2% (active), respectively.

Regarding `[Cl][Sn]([c]1ccccc1)[c]1ccccc1`, the growth inhibition in test [6] (setting [7]) is 30%; in test [6] (setting [8]), 96% (active); in test [6] (at 50.0 µM), 85.8% (active); in test [2] (setting [7]), 56%; in test [2] (setting [8]), 99% (active); in test [2] (at 50.0 µM), 89% (active). Further, the growth inhibition in test [3] (setting [7]) is 34%; in test [3] (setting [8]) it was 97% (active); in test [3] (at 50.0 µM) it was 54.2%; in test [4] (setting [7]), 57%; in test [4] (setting [8]) it was 98% (active); in test [4] (at 50.0 µM), 87.8% (active). Also, the figures for the growth inhibition in test [5] (setting [7]), in test [5] (setting [8]) and in test [5] (at 50.0 µM) were 30%, 90% (active) and 83.5% (active), respectively.

Take `CCC1CCCCN1CC(C(C)=O)C(c1ccccc1)c1c(O)c2ccccc2oc1=O` (stereo not drawn): the growth inhibition is 13% in test [1] (setting [7]); 13% in test [1] (setting [8]); 78.2% (active) in test [1] (at 50.0 µM); 0% in test [6] (setting [7]); 0% in test [6] (setting [8]); 64.8% in test [6] (at 50.0 µM). Also, the growth inhibition in test [3] (setting [7]) was -6%; in test [3] (setting [8]) it was -6%; in test [3] (at 50.0 µM), 72.5% (active); in test [4] (setting [7]), 6%; in test [4] (setting [8]), 6%; in test [4] (at 50.0 µM), 71.3% (active). For the same compound, the results for the growth inhibition in test [5] (setting [7]), in test [5] (setting [8]) and in test [5] (at 50.0 µM) were 7%, 7% and 75.3% (active), respectively.

Regarding `NN1CCCC1C(=O)O` (stereo not drawn), the growth inhibition in test [1] (setting [7]) is -1%; in test [1] (setting [8]), 2%; in test [1] (at 50.0 µM), 23.1%; in test [6] (setting [7]), -2%; in test [6] (setting [8]), -1%; in test [6] (at 50.0 µM) it was 53.1%. Also, the growth inhibition in test [2] (setting [7]) was 0%; in test [2] (setting [8]), 0%; in test [2] (at 50.0 µM) it was 28.2%; in test [4] (setting [7]) it was 4%; in test [4] (setting [8]) it was -2%; in test [4] (at 50.0 µM), 99.3% (active). Also, the growth inhibition was -1% in test [5] (setting [7]), 2% in test [5] (setting [8]) and 65.6% in test [5] (at 50.0 µM).
